Source: PubChem BioAssay (NCATS)
Inconclusive results are not listed. Where a call stands in place of a potency, no number is given. Unmarked numbers belong to inactive results. Activity calls are given as the source filed them. Unless noted, calls follow the shape of the dose curve; as a rule, active = well fitted curve in the direction sought with a large enough effect; inconclusive = small, poorly fitted or top-dose-only effect, or another doubt; inactive = no such curve, though single readings can be large; an effect the other way counts as inactive or inconclusive.

Assays:
[1] = HepG2 cells viability qHTS for Zika virus inhibitors (AID 1347168)
Method in brief: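 Counter-screen for cytotoxicity of hits from NS2B-NS3 protease qHTS. Overnight-attached cells (2.5 x 10^5 cells/mL, DMEM/4% FBS) were dosed in titration, incubated 24 to 48 hours, then assayed by CellTiter Glo.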

[2] = biological target: Rap guanine nucleotide exchange factor 3 (Homo sapiens) (UniProt O95398); experiment: Confirmatory qHTS for antagonist of cAMP-regulated guanine nucleotide exchange factor 3 (EPAC1) (AID 1645880); also: nearly all actives have a fitted effect of over 55% in size
Method in brief: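 Nucleotide exchange uses 100 nM EPAC1, 250 nM RAP1B-BODIPY-GDP and 50 uM GDP, with compounds in a concentration-titration series. After 5 min at room temperature, fluorescence (480 nm ex/540 nm em) is read every 5 min for 30 min. Data are normalized to control ATA and DMSO.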

[3] = biological target: Rap guanine nucleotide exchange factor 4 (Homo sapiens) (UniProt Q8WZA2); experiment: Confirmatory qHTS for agonist of cAMP-regulated guanine nucleotide exchange factor 4 (EPAC2) (AID 1645884);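 also: nucleotide exchange releases bodipy-GDP from Rap1 and this lowers its fluorescence; nearly all actives have a fitted effect of over 65% in size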
[4] = biological target: Rap guanine nucleotide exchange factor 4 (Homo sapiens) (UniProt Q8WZA2); experiment: Confirmatory qHTS for antagonist of cAMP-regulated guanine nucleotide exchange factor 4 (EPAC2) (AID 1645885); also: potency is read from the fitted curve at half-maximal effect; nearly all actives have a fitted effect of over 25% in size
[5] = biological target: Rap guanine nucleotide exchange factor 3 (Homo sapiens) (UniProt O95398); experiment: Counterscreen qHTS for antagonist of cAMP-regulated guanine nucleotide exchange factor 3 (EPAC1) (AID 1645888);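 also: fluorescence loss as bound BODIPY-GDP is released from Rap1B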
Method in brief: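 Measured: fluorescence of BODIPY-GDP bound to Rap1B, which falls as exchange proceeds. Conditions include 50 uM competing GDP, 5 and 30 min reads, and a later cAMP challenge for antagonist detection.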

[6] = biological target: Glutathione peroxidase 1 (Homo sapiens) (UniProt P07203); experiment: Primary qHTS Assay for Inhibitors of Recombinant Selenoprotein Glutathione Peroxidase 1 (GPX1) (AID 1845191); also: nearly all actives have a fitted effect of over 65% in size
Method in brief: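 Recombinant GPX1 (10 nM final) was preincubated with compound for 30 min at room temperature, then reacted with 1 mM GSH, 0.5 mM CHP, 0.5 mM NADPH and 100 nM glutathione reductase; NADPH fluorescence (340/450 nm) was read at 0 and 15 min.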

[7] = NFAT Signaling Pathway (AID 444; active = well fitted curve in either direction with a large enough effect, not every such curve was filed as active;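 also: carbachol stimulus at about its EC50 of 1 µM final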); conditions: Jurkat NFAT-bla M1, carbachol, beta-lactamase ratio, 5 h; at 38 µM (top of the series)
Method in brief: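 Jurkat cells carrying an NFAT-driven β-lactamase reporter and co-transfected muscarinic M1 receptor were treated with compound plus carbachol (1 uM final, an EC50 level) for 5 h at 37 °C. CCF4 loading followed for 1 h at RT; 460/530 nm ratio gave %activity.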

[8] = biological target: Cytochrome P450 2C9 (Homo sapiens) (UniProt P11712); experiment: qHTS Assay for Inhibitors and Substrates of Cytochrome P450 2C9 (AID 883); also: nearly all actives have a fitted effect of over 60% in size
Method in brief: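 A luminogenic readout tracked human CYP2C9 (10nM) converting deoxyluciferin (100uM, at KM) in 25mM KPO4 during 60 min at 37C with regenerated NADPH. Values normalized to 57uM sulphaphenazole as complete inhibition.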

[9] = biological target: Cytochrome P450 2D6 (Homo sapiens) (UniProt P10635); experiment: qHTS Assay for Inhibitors and Substrates of Cytochrome P450 2D6 (AID 891);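 also: luciferin methyl ether substrate demethylated by CYP2D6 with NADPH regeneration; nearly all actives have a fitted effect of over 60% in size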
Method in brief: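 Human CYP2D6 (5 nM) with 30 uM Luciferin-ME EGE (at Km) in 100 mM KPO4, compound preincubated 10 min, then NADPH regeneration system for 60 min at room temperature. Luciferin read by luminescence; normalized to 1.43 uM quinidine.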

Sequence of Glutathione peroxidase 1 (Homo sapiens) (P07203 whole entry, looked up): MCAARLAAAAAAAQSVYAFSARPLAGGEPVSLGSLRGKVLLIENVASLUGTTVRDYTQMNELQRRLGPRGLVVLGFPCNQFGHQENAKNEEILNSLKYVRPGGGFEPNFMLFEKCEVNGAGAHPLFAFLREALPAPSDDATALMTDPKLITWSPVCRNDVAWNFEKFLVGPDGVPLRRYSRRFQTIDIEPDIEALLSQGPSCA
Sequence of Rap guanine nucleotide exchange factor 4 (Homo sapiens) (Q8WZA2 whole entry, looked up): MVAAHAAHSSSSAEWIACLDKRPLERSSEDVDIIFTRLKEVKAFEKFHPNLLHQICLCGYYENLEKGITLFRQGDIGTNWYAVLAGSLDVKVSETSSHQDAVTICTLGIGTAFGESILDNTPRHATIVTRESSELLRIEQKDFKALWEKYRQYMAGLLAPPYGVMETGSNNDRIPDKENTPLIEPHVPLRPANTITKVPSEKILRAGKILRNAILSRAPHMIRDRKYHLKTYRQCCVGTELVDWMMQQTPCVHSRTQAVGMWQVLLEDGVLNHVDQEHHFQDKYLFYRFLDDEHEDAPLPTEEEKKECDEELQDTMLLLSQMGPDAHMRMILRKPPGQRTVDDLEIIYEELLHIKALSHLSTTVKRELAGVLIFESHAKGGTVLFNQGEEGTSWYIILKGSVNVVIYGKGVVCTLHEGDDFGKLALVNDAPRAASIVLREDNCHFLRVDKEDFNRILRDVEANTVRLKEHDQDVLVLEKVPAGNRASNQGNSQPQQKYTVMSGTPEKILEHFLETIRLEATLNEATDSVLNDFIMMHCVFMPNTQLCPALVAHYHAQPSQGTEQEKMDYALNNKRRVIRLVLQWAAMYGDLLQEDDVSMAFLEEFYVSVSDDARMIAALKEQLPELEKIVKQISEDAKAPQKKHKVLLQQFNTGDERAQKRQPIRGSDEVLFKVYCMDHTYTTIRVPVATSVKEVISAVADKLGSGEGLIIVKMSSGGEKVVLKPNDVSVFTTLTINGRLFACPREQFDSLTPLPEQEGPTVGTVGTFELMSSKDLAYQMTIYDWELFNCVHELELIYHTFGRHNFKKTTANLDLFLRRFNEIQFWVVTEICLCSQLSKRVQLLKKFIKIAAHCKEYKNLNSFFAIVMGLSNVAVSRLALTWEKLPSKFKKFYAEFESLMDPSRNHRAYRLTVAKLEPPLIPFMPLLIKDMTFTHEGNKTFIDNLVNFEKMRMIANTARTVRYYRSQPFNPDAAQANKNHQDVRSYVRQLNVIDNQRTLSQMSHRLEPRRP
Sequence of Rap guanine nucleotide exchange factor 3 (Homo sapiens) (O95398 whole entry, looked up): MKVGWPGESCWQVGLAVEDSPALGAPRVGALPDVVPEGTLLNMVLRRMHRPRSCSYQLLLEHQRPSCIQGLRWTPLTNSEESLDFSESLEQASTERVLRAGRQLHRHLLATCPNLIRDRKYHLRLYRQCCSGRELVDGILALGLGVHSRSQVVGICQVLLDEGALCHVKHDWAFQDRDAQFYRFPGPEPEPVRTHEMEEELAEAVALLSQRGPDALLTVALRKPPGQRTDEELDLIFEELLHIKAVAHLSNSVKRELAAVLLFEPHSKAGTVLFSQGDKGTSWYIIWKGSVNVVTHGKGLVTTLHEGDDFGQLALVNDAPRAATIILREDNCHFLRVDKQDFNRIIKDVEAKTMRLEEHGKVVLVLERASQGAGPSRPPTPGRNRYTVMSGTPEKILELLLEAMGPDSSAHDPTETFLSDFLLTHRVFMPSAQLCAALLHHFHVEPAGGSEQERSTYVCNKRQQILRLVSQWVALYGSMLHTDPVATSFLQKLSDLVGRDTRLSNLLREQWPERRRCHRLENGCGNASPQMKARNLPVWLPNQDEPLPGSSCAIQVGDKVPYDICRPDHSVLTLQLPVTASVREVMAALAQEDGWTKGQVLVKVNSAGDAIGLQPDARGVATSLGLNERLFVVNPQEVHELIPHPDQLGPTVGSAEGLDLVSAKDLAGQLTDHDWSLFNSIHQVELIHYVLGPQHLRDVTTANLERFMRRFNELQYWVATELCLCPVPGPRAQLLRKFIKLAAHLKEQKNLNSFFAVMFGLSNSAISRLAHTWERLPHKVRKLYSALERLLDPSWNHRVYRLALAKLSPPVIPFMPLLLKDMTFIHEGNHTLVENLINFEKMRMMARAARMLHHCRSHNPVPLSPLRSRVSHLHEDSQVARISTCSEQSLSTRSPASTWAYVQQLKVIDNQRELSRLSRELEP
Sequence of Cytochrome P450 2D6 (Homo sapiens) (P10635 whole entry, looked up): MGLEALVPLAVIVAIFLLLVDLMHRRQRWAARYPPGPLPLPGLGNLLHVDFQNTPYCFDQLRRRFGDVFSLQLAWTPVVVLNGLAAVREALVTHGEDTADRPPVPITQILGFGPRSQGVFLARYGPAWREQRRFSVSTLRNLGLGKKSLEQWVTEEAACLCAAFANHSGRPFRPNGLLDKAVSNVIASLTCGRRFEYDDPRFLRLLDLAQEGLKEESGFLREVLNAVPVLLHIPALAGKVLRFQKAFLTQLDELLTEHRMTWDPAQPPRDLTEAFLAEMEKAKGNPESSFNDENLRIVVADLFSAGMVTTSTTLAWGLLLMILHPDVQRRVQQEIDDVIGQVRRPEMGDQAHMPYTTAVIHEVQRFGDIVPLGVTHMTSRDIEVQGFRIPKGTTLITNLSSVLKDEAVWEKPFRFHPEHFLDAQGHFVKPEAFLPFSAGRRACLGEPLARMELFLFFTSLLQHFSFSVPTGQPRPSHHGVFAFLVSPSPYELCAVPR
Sequence of Cytochrome P450 2C9 (Homo sapiens) (P11712 whole entry, looked up): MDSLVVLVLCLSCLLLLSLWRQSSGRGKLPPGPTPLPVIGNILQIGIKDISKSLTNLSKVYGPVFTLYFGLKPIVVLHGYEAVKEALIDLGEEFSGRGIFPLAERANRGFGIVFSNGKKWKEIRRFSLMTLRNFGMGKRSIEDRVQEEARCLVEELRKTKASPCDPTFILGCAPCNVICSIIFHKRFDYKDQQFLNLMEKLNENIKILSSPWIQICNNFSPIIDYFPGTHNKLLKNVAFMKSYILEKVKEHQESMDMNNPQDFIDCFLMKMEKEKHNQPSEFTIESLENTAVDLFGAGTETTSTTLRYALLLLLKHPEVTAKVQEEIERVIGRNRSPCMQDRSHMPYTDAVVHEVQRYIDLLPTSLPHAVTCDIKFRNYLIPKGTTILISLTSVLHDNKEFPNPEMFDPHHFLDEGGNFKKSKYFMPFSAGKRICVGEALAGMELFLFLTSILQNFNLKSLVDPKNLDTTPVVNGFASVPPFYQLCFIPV

CC[C@@H]1O[C@]2(C=C[C@@H]1C)C[C@H]1C[C@H](CC=C(C)[C@@H](O[C@@H]3C[C@H](OC)[C@H](O[C@@H]4C[C@H](OC)[C@H](O)[C@H](C)O4)[C@H](C)O3)[C@@H](C)C=CC=C3CO[C@@H]4[C@@H](O)C(C)=C[C@@H](C(=O)O1)[C@]34O)O2
Potency [1]: inactive

CCCCCCc1cc2cc(-c3nnc(-c4cccc(Cl)c4)o3)c(=O)oc2cc1O
Potency [2]: inactive
outcome [3]: inactive
Potency [4]: 7.57 µM (active)
outcome [5]: inactive

CC1(C)CC[C@]2(C(=O)O)CC[C@]3(C)C(=CC[C@@H]4[C@@]5(C)C[C@@H](O)[C@H](O)C(C)(C)[C@@H]5CC[C@]43C)[C@@H]2C1
Potency [6]: inactive

COc1ccc(/C=C\C(=O)Nc2ccccc2C(=O)O)cc1OC
activity change, negative = inhibition [7]: -3.53%
Potency [8]: inactive
Potency [9]: inactive
